This is part of a sample that, as a whole, favours compounds with a hit. Of some 83,000 tested, about 20% had one in any assay.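 Note: values are percent growth. 100 is the growth of untreated cells, values between 100 and 0 indicate rising inhibition; between -100 and 0 indicates cell death.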 A number with no mark means an inactive call. Activity calls are given as the source filed them. The calls were made as follows: active = growth percent below 10; inactive = the rest.

The subject of the experiment is T-47D breast. The experiment is described as follows: NCI-60 one-dose screen, 48 h (100 = growth as untreated, 0 = no growth, -100 = all killed). The conditions noted are these: 10 µM unless noted.
As to `COc1ccc(C2CC(c3cccc(OCCCCOc4cccc(C5=NN(C(C)=O)C(c6ccc(OC)cc6)C5)c4)c3)=NN2C(C)=O)cc1` (stereo unspecified), the growth is 40.1%.
Turning to `O=C(CSc1nc2ccccc2c(=O)n1-c1ccccc1)Nc1ccc(S(=O)(=O)Nc2nccs2)cc1`, the growth is 69.3%.
Consider `COC(=O)c1ccc(NC2=C(Cl)C(=O)C(C)=C(C)C2=O)cc1`, for which the growth was -25.9% (active).
In the case of `O=S(=O)(Oc1ccc(-c2cn3ccoc3n2)cc1)c1cccc(C(F)(F)F)c1`, the growth was 85.5%.
For the compound `O=C(Nc1ccc(N2CCOCC2)cc1)Nc1ccc2c(ccn2C(=O)c2cccc(F)c2)c1`, the growth was 68.9%.
Turning to `CCc1cc(OC(=O)N2CCN(CCC(C)(COC(C)(C)C)COC(C)(C)C)CC2)ccc1Nc1cc(-c2ccc(-n3cccn3)cc2)[nH]n1`, the growth was 61%.
In the case of `COC(=O)CNC(=O)c1cccc(-c2cc(=O)c3c(OC)c(OC)c(OC)cc3o2)c1` it was 107%; in that of `Cc1csc(/N=C(N)/N=C(\N)c2cccs2)n1`, 95.9%.
As for `C#Cc1nc(C(=O)NCCCCCCC(=O)NO)cs1`, the growth was -38.5% (active).
`COC(=O)c1ccc(NC2=C(Cl)C(=O)c3nc(C)ccc3C2=O)cc1`: the growth is 31.2%.
In the case of `O=C(Nc1ccc(N=Cc2c(O)[nH]c3ccccc23)cc1)Nc1ccc(S(=O)(=O)Nc2ncccn2)cc1` it was 92.2%; in that of `CSc1ccc(/C(=N/N=C(N)N)c2ccc(Cl)cc2)cc1`, 50.5%; in that of `O=c1[nH][nH]c(-c2ccc(F)cc2)c1-c1nc2ccccc2s1`, 87.7%.
In the case of `Clc1cccc(/C=N/Nc2nc(N/N=C/c3cccc(Cl)c3)nc(N3CCOCC3)n2)c1` it was 68.5%.
With `CCN(CC)c1ccc(/C=N/NC(=O)c2ccc(S(N)(=O)=O)cc2)c(O)c1`, the growth was 30.4%.
In the case of `COc1ccc(/C=N/NC(=O)c2c(N)nn(C)c2Nc2ccccc2)cc1` it was 42.4%; in that of `Cc1cc(NS(=O)(=O)c2ccc(NC(=O)CSc3nc4ccccc4c(=O)n3-c3ccccc3)cc2)no1`, 90%.
As to `O=C(Nc1cccc(C(F)(F)F)c1)N1CCN(c2cc(-c3cn(-c4ccccc4)nc3-c3cccc(O)c3)ccn2)CC1`, the growth is -5.55% (active).
As to `N#Cc1nc(-c2ccccc2)oc1N1CCC(C2(C(F)(F)F)N=N2)CC1`, the growth is 95.6%.
Then `O=C1/C(=C/c2cc(F)cc(F)c2)Cc2cc3c(cc21)OCO3`, with 47.6%; and `Clc1cccc(/C=N/Nc2nc(N/N=C/c3cccc(Cl)c3)nc(N3CCCCC3)n2)c1`, with 76%.
Then `Cn1c(SCC(=O)c2ccc(Br)cc2)nc2ccccc2c1=O`, with 78.4%; and `CC(=O)C1=C(C)NC(NNc2ccccc2)=NC1c1ccc([N+](=O)[O-])cc1` (stereo unspecified), with 83.3%; and `COc1cccc2c1[C@H](OC)[C@]13O[C@@]1(C2=O)[C@H](O)[C@H](C)[C@@](O)(C(=O)[C@@H]1O[C@H]1C)[C@@H]3O`, with -11.8% (active).
Turning to `COc1ccc(/C=N/NC(=O)CSc2nc(-c3cnccn3)cc(-c3cccs3)c2C#N)cc1`, the growth is 68.7%.
For `CSc1ccc(/C(=N/N=C(N)N)c2ccc(F)cc2)cc1`, the growth was 58.1%.
For the compound `Fc1cccc(Cl)c1/C=N/Nc1nc(N/N=C/c2c(F)cccc2Cl)nc(N2CCCCC2)n1`, the growth was 11%.
As for `NNc1nnc2nc(Nc3ccccc3)nc(Nc3ccc(S(N)(=O)=O)cc3)n12`, the growth was 109%.
In the case of `O=C1[C@H]2Cc3c([nH]c4ccccc34)[C@H](c3ccc(Cl)cc3)N2C(=O)CN1C1CCN(CC2CCCCC2)CC1` it was 93%.
For `Brc1cc(-c2cc(-c3ccc4c(c3)OC=CO4)[nH]n2)cs1`, the growth is 62.1%.
As for `C#C[C@]1(O)CC[C@H]2[C@@H]3CC=C4c5sc(Nc6ncccc6C)nc5CC[C@]4(C)[C@H]3CC[C@@]21C`, the growth was 29.2%.
Take `CNC(=O)Nc1ccc(Nc2cc(-c3ccc(-n4cccn4)cc3)[nH]n2)c(C)c1`: the growth was 104%.
Consider `COc1cc(C(=O)c2cc(C(C)=O)c3c(C)cccn23)cc(OC)c1OC`, for which the growth was 81.8%.
Turning to `O=C1Nc2ccccc2/C1=C/c1ccc(OCC(=O)c2ccccc2)cc1`, the growth was 97.6%.
In the case of `Cn1cc(-c2nn3cc(-c4ccncc4)nc3s2)c2cc(Br)ccc21` it was 37.5%; in that of `CS(=O)(=O)c1ccc(/C(=N/N=C(N)N)c2ccc(F)cc2)cc1`, 94.4%.

These data come from PubChem BioAssay (NCI).
